Data published in PubChem BioAssay.
Activity calls are given as the source filed them.

Key:
[1] = optical density shifts of acrAB sulA E. coli – strain DRC41, OD650, 48 h, E. coli filamentation inducer project, primary screen (AID 1152); conditions: higher = more signal, called active from +8 up or from −8 down;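 further: E. coli MC1000 strain DRC41 lacking acrAB efflux pump and sulA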
[2] = probe aLefty1 binding on compound microarray – biochemical, small-molecule microarray, 635/667 nm fluorescence, primary screen (AID 1153); conditions: higher = more signal;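 further: score merges spot fluorescence with signal-to-noise ratio from the scanned slide images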
[3] = plasmodial surface anion channel blockers, osmotic lysis – cell-based, P. falciparum Indochina, OD700, 1 h, primary screen (AID 1154); conditions: P. falciparum Indochina infected RBC osmotic lysis, higher = more signal, called active from +8 up or from −8 down
[4] = plasmodial surface anion channel blockers, osmotic lysis – cell-based, P. falciparum Indochina, OD700, 2 h, primary screen (AID 1155);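 further: lysis reports solute entry through the parasite surface anion channel PSAC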; conditions: P. falciparum Indochina infected erythrocytes, higher = more signal, called active from +8 up or from −8 down
[5] = changes in parasitized red cell lysis, either direction – P. falciparum Indochina, OD700, 3 h, PSAC antagonist project, primary screen (AID 1156); conditions: P. falciparum-infected erythrocytes, osmotic lysis, higher = more signal, called active from +8 up or from −8 down
[6] = plasmodial surface anion channel blockers, osmotic lysis – cell-based, P. falciparum Indochina, OD700, 18 h, primary screen (AID 1157); conditions: P. falciparum Indochina infected erythrocytes, osmotic lysis OD700, 18 h; higher = more signal, called active from +8 up or from −8 down
[7] = S6 kinase pathway phospho-S6 level changes – cell-based, A549, cytoblot, luminescence, serum-stimulated, primary screen (AID 1158); conditions: 5 h, higher = more signal;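 further: serum-stimulated A549 lung adenocarcinoma cells; signal is phosphorylated S6 detected by cytoblot immunostaining with HRP secondary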
[8] = biological target: NADPH oxidase 2 (Homo sapiens) (UniProt P04839); assay: compounds shifting NOX2 Amplex Red fluorescence – cell-based, HEK293-NOX2, PMA-stimulated, NOX inhibitor project, primary screen (AID 1159); conditions: 45 min, higher = more signal, called active from +8 up or from −8 down; further: test concentration not given here
Sequence of NADPH oxidase 2 (Homo sapiens) (P04839 whole entry, looked up): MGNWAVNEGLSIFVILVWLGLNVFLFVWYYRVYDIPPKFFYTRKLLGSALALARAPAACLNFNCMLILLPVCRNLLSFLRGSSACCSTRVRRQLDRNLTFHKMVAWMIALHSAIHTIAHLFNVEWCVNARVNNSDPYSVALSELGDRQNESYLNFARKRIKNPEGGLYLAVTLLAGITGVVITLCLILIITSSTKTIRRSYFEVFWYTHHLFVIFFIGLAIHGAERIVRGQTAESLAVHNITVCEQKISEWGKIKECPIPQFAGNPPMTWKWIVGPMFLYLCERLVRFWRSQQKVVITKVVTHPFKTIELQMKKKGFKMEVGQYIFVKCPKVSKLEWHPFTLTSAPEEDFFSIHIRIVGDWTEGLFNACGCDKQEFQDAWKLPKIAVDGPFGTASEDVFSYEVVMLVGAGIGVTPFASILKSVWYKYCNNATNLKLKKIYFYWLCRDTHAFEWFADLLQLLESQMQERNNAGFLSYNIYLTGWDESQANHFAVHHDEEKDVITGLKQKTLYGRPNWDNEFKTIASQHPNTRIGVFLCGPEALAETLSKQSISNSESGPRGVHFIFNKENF

[9] = biological target: NADPH oxidase 4 (Homo sapiens) (UniProt Q9NPH5); assay: compounds shifting NOX4 Amplex Red fluorescence – cell-based, HEK293-NOX4, tetracycline-induced, NOX inhibitor project, primary screen (AID 1160); conditions: HEK293-NOX4, Amplex Red H2O2 fluorescence, 45 min; higher = more signal, called active from +8 up or from −8 down
Sequence of NADPH oxidase 4 (Homo sapiens) (Q9NPH5 whole entry, looked up): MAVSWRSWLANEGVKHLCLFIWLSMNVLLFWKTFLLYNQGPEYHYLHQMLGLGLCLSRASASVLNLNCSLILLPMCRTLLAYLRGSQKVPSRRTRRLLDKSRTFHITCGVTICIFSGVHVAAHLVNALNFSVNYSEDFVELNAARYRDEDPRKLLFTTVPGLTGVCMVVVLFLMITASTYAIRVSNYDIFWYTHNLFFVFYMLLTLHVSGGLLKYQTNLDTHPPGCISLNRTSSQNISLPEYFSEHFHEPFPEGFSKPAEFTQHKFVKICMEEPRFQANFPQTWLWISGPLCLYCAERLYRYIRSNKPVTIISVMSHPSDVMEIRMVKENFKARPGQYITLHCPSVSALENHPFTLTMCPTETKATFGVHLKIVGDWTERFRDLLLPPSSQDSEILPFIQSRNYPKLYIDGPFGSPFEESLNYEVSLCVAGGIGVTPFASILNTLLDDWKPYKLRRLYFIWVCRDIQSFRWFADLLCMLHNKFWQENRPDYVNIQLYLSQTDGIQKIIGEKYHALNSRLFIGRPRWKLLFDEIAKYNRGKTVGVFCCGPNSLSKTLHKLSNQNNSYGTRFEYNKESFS

[10] = biological target: NADPH oxidase 5 (Homo sapiens) (UniProt Q96PH1); assay: compounds shifting NOX5 Amplex Red fluorescence – cell-based, HEK293-NOX5, NOX inhibitor project, primary screen (AID 1161); conditions: HEK293-NOX5, ionomycin, 45 min, higher = more signal
Sequence of NADPH oxidase 5 (Homo sapiens) (Q96PH1 whole entry, looked up): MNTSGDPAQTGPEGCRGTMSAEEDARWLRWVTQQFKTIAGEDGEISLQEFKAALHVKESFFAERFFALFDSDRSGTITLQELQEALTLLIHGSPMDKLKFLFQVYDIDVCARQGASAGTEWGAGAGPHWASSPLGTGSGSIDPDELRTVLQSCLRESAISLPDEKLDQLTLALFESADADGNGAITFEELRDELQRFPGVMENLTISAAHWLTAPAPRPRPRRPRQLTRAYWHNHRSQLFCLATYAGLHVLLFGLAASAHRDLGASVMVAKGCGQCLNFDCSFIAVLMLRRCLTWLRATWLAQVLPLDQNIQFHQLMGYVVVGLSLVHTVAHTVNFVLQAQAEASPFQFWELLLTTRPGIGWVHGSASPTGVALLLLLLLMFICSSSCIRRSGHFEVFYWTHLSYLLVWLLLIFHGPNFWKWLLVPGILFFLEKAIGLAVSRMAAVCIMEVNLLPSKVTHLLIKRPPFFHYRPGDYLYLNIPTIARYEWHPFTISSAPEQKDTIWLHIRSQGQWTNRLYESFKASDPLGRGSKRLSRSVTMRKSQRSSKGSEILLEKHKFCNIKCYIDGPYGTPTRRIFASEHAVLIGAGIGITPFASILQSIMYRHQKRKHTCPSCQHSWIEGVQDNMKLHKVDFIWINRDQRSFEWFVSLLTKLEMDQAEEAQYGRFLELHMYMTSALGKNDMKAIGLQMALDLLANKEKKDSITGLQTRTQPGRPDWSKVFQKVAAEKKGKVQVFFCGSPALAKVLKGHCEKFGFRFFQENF

[11] = compound effects on lung adenocarcinoma cell viability – A549, calcein-AM fluorescence, 48 h, basal, profiling panel (AID 1162); conditions: higher = more signal; further: test concentration not given here
[12] = compound effects on differentiated 3T3-L1 adipocyte viability – cell-based, 3T3-L1 adipocytes, calcein-AM fluorescence, 48 h, basal, profiling panel (AID 1163); conditions: 3T3-L1 adipocytes viability, higher = more signal; further: test concentration not given here
[13] = compound effects on hepatocellular carcinoma cell viability – HepG2, calcein-AM fluorescence, 48 h, basal, profiling panel (AID 1164); conditions: higher = more signal; further: test concentration not given here
[14] = compound effects on multiple myeloma cell viability – MM1S, calcein-AM fluorescence, 48 h, basal, profiling panel (AID 1165); conditions: higher = more signal; further: test concentration not given here
[15] = calcein-AM signal in unstimulated myeloma cells – cell-based, calcein-AM fluorescence, 48 h, PK04 Diversity Set, profiling panel (AID 1166); conditions: RPMI8226 myeloma viability, higher = more signal;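 further: cells grown under basal conditions without added stimulus; test concentration not given here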
[16] = JC-1 mitochondrial signal, unstimulated HepG2 cells – cell-based, JC-1 fluorescence, 24 h, 100 nL compound, profiling panel (AID 1167); conditions: HepG2 mitochondrial potential, higher = more signal; further: test concentration not given here
[17] = JC-1 mitochondrial signal, unstimulated adipocytes – cell-based, JC-1 fluorescence, 3T3-L1 adipocytes, 24 h, 100 nL compound, profiling panel (AID 1168); conditions: JC-1 mitochondrial fluorescence, higher = more signal, called active from +8 up or from −8 down; further: test concentration not given here
[18] = JC-1 mitochondrial signal, unstimulated myeloma cells – cell-based, JC-1 fluorescence, RPMI8226, 24 h, 100 nL compound, profiling panel (AID 1169); conditions: JC-1 mitochondrial potential fluorescence, higher = more signal; further: test concentration not given here
[19] = JC-1 mitochondrial signal, unstimulated MM1S myeloma – cell-based, JC-1 fluorescence, 24 h, 100 nL compound, profiling panel (AID 1170); conditions: MM1S mitochondrial potential, higher = more signal; further: test concentration not given here
[20] = resazurin metabolic signal in A549 cells – cell-based, resazurin fluorescence, 24 h, PK04 Diversity Set, profiling panel (AID 1171); conditions: A549 viability, higher = more signal, called active from +8 up or from −8 down; further: test concentration not given here

Structure (SMILES)	z-score [1]	composite z-score [2]	z-score [3]	z-score [4]	z-score [5]	z-score [6]	z-score [7]	z-score [8]	z-score [9]	z-score [10]	z-score [11]	z-score [12]	z-score [13]	z-score [14]	z-score [15]	z-score [16]	z-score [17]	z-score [18]	z-score [19]	z-score [20]
COC(=O)c1ccc(OC)c(/C=C\CC(OC(C)=O)c2ccccc2)c1 (stereo not given)	0.0491 (inactive)	-0.795	8.02 (active)	0.898 (inactive)	-0.358 (inactive)	0.303 (inactive)	-0.0878	0.0248 (inactive)	0.415 (inactive)	-1.65	-1.01	0.386	-0.753	-1.4	-2.39	-0.995	-1.15 (inactive)	-0.578	0.0862	0.519 (inactive)
CCOC(=O)C[C@H]1[C@H](OC(=O)c2ccc(-c3ccccc3)cc2)[C@@H](NC(=O)c2ccc3ccccc3c2)c2cc(OCCCO)ccc2N1C(=O)Cc1ccc(OC)cc1	0.107 (inactive)	-0.304	2.49 (inactive)	0.927 (inactive)	1.21 (inactive)	0.263 (inactive)	0.452	-1.1 (inactive)	-0.0144 (inactive)	-1.47	0.0289	0.965	0.0837	-0.379	0.0182	2.96	-0.000915 (inactive)	0.462	0.189	0.24 (inactive)
COc1ccc(C(O)C2C=CC3C(=O)N(C)C(=O)C3N2Nc2ccccc2)cc1OCc1ccccc1 (stereo not given)	-1.69 (inactive)	0.0451	1.68 (inactive)	1.36 (inactive)	0.272 (inactive)	1.1 (inactive)	-1.17	-1.25 (inactive)	-4.36 (inactive)	-2.57	-0.433	-0.621	-0.269	-0.23	-0.427	-1.7	-0.989 (inactive)	0.324	0.0666	1.88 (inactive)
COc1ccc([Si](C)(C)[C@@H]2[C@@H](CC(=O)N(CCO)Cc3ccccc3)O[C@]3(C(=O)N(C)c4ccccc43)[C@H]2C)cc1	-0.733 (inactive)	0.31	11.8 (active)	2.07 (inactive)	-0.87 (inactive)	0.57 (inactive)	0.388	0.406 (inactive)	0.965 (inactive)	-1.21	-0.664	0.349	-1.58	-2.68	-3.74	-0.494	-1.44 (inactive)	-1.12	-0.319	-1.78 (inactive)
C=CCC(OC(C)=O)[C@@H]1[C@@H](N(Cc2ccc(-c3ccccc3)cc2)C(=O)Cc2ccc(OC)cc2)c2cc(OCCCO)ccc2N1C(=O)c1ccc2ccccc2n1 (stereo not given in full)	0.165 (inactive)	0.167	2.27 (inactive)	0.925 (inactive)	-0.165 (inactive)	1.02 (inactive)	0.751	-2.73 (inactive)	1.41 (inactive)	2.5	-0.072	0.273	0.978	0.0474	-0.295	2.56	-0.269 (inactive)	0.651	0.789	0.902 (inactive)
CCC[C@@H]1C=C(C(=O)O)[C@H](c2ccc(C)cc2)N1S(=O)(=O)c1ccc(C)cc1	-0.75 (inactive)	0.114	0.0822 (inactive)	0.932 (inactive)	-0.246 (inactive)	1.03 (inactive)	-0.476	0.769 (inactive)	-0.741 (inactive)	0.101	-0.85	0.216	-0.522	-0.0213	0.101	-0.584	-0.119 (inactive)	-0.131	-0.166	-0.112 (inactive)
C=CCC(OC(C)=O)[C@@H]1[C@@H](N(Cc2cc3ccccc3o2)C(=O)c2ccc(C)cc2)c2cc(OCCCO)ccc2N1C(=O)c1ccc2ccccc2c1 (stereo not given in full)	2.19 (inactive)	0.168	1.32 (inactive)	0.393 (inactive)	-0.44 (inactive)	0.0878 (inactive)	0.147	0.355 (inactive)	0.89 (inactive)	2.7	1.37	0.595	1.89	1.14	0.671	2.27	-0.409 (inactive)	0.33	0.748	1.43 (inactive)
C=CC[C@@]1(C(=O)N2CCOCC2)N=C(c2ccc(OCCCO)cc2)O[C@@H]1c1ccccc1N=[N+]=[N-]	0.483 (inactive)	0.571	35.1 (active)	28.1 (active)	3.17 (inactive)	7.41 (inactive)	1.92	-2.14 (inactive)	-0.164 (inactive)	-2.02	-0.168	1.02	0.249	-0.791	-1.96	1.38	1.57 (inactive)	-0.97	-1.71	-0.915 (inactive)
C=CC(=C)C1=CCO[C@@H]1[C@H]1CCCN1S(=O)(=O)c1ccccc1[N+](=O)[O-]	0.279 (inactive)	-0.148	2.97 (inactive)	0.577 (inactive)	0.544 (inactive)	0.281 (inactive)	-0.031	0.516 (inactive)	1.06 (inactive)	0.77	-0.387	1.19	0.324	-1.69	-1.07	0.248	-0.736 (inactive)	-0.112	-0.233	0.707 (inactive)
